# Reference: PubChem BioAssay (NCATS)
# Where “and” joins values, the source holds several entries; their conditions need not be identical. Equal values may be shown once. Unmarked numbers belong to inactive results. Results filed as inconclusive are left out. Where a call stands in place of a potency, no number is given. Calls of active or inactive are those of the source. Unless noted, calls follow the shape of the dose curve; as a rule, active = well fitted curve in the direction sought with a large enough effect; inconclusive = small, poorly fitted or top-dose-only effect, or another doubt; inactive = no such curve, though single readings can be large; an effect the other way counts as inactive or inconclusive.
# Experiments:
# [1] = target: Guanine nucleotide-binding protein G(i) subunit alpha-1 (Homo sapiens) (UniProt P63096); test: qHTS Assay for Inhibitors of RGS12 GoLoco Motif Activity (Green Fluorophore) (AID 879);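 also: negative values mean loss of peptide binding seen as reduced polarization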
# Guanine nucleotide-binding protein G(i) subunit alpha-1 (Homo sapiens), sequence (P63096 whole entry, looked up): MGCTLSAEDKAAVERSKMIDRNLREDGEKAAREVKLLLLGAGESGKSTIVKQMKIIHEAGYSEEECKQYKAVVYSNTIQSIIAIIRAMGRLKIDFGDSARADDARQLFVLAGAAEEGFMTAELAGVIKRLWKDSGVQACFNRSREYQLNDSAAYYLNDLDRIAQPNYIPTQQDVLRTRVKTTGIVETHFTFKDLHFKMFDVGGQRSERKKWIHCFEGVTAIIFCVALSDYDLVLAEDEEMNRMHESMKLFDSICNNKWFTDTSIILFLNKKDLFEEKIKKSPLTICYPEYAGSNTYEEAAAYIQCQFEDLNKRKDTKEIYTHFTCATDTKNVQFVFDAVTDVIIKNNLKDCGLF
# Procedure, shortened: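 Fluorescence polarization assay: 50 nM Gαi1 with 10 nM FITC-labeled RGS12 GoLoco peptide in 10 mM Tris pH 7.5, 150 mM NaCl, 0.1 mM GDP, 0.05% NP40, 10 min at room temperature with compound.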
# [2] = target: Muscarinic acetylcholine receptor M1 (Rattus norvegicus) (UniProt P08482); test: qHTS Assay for Antagonists of Acetylcholine Muscarinic M1 Receptor: Kinetic Measurement of Intracellular Calcium Response (AID 943); also: nearly all actives have a fitted effect of over 75% in size
# Muscarinic acetylcholine receptor M1 (Rattus norvegicus), sequence (P08482 whole entry, looked up): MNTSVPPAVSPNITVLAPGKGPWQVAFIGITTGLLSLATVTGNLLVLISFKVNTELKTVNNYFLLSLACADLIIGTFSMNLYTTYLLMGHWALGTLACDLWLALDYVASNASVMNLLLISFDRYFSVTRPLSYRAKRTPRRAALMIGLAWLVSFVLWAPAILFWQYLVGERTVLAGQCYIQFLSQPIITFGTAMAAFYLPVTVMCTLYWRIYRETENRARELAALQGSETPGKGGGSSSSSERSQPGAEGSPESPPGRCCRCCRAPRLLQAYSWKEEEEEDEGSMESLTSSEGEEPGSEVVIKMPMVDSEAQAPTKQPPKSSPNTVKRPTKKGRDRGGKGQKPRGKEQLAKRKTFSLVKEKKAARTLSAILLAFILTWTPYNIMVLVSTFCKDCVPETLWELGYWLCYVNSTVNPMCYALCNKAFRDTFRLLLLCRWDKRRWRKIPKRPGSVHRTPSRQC
# Procedure, shortened: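 CHO cells expressing rat M1 receptor, Fluo-4 loaded, preincubated 10 min with compound, then stimulated with EC80 carbachol (100 nM final). Kinetic calcium fluorescence over 4 min; response taken as peak over basal signal.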
# [3] = target: Muscarinic acetylcholine receptor M1 (Rattus norvegicus) (UniProt P08482); test: qHTS Assay for Antagonists of Acetylcholine Muscarinic M1 Receptor: Measurement of IP-One Response (AID 944); also: nearly all actives have a fitted effect of over 75% in size
# Procedure, shortened: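 CHO cells stably expressing rat M1, pretreated 10 min with compound, then stimulated 30 min with carbachol at EC80 (200 nM) in LiCl-containing buffer pH 7.4; IP1 accumulation read by HTRF competition (665/620 nm).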
# [4] = S16 Schwann cell PMP22 intronic element beta-lactamase assay (AID 624044; calls by dose curve; also: nearly all actives have a fitted effect of over 15% in size)
# Procedure, shortened: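 Rat S16 Schwann cells with beta-Lac driven by a PMP22 intronic element, compound-treated 24 h at 37 °C. LiveBLAzer FRET B/G read: 460 nm normalized to potassium clavulanate vs DMSO; 535 nm FRET as viability; concentration-effect curves classified.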
# [5] = qHTS Assay for Identification of Small Molecule Antagonists for NFkB Signaling Pathway (AID 895; active = well fitted inhibition curve with a large enough effect in the signal ratio, with a control signal flat, not every such curve was filed as active; the % refers to the signal ratio)
# Procedure, shortened: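 NFkB-bla ME-180 cervical carcinoma cells with beta-lactamase reporter under NFkB response element; compounds added, then TNF alpha at 10 pM final (EC50), 5 h at 37 C. LiveBLAzer substrate 2 h, room temperature; emission 460/530 nm at 405 nm excitation.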
# [6] = qHTS Assay for Identification of Small Molecule Agonists for Hypoxia Response Element Signaling Pathway (AID 914; active = well fitted activation curve with a large enough effect in the signal ratio, with a control signal flat, not every such curve was filed as active; the % refers to the signal ratio; also: potency is read from the fitted curve at half-maximal effect); settings: ME-180 (cervical carcinoma) HRE-bla reporter, beta-lactamase ratio, CoCl2, 17 h; activation: stronger effect = higher value
# Procedure, shortened: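 Reporter activity (beta-lactamase, CCF4 460nm/530nm ratio) in HRE-bla ME-180 cells is recorded after 17 h compound exposure with EC50 CoCl2 at 37 degrees Celsius. AC50 values come from titration data.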
# [7] = target: Cytochrome P450 2C9 (Homo sapiens) (UniProt P11712); test: qHTS Assay for Inhibitors and Substrates of Cytochrome P450 2C9 (AID 883); also: nearly all actives have a fitted effect of over 60% in size; also: potency is read from the fitted curve at half-maximal effect
# Cytochrome P450 2C9 (Homo sapiens), sequence (P11712 whole entry, looked up): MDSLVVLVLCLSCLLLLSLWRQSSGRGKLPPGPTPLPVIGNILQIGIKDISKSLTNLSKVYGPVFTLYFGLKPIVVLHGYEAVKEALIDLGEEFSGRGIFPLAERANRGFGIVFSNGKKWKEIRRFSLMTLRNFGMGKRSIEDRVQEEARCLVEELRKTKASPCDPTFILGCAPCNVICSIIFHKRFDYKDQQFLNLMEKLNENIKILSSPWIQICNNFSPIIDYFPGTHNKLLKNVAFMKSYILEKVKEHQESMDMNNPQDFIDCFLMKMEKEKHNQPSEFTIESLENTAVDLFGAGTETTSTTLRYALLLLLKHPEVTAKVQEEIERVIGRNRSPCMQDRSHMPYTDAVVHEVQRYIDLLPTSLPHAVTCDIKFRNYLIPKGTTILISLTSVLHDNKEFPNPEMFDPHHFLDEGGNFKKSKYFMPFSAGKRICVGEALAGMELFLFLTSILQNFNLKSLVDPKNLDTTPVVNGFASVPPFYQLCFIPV
# Procedure, shortened: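 A luminogenic readout tracked human CYP2C9 (10nM) converting deoxyluciferin (100uM, at KM) in 25mM KPO4 during 60 min at 37C with regenerated NADPH. Values normalized to 57uM sulphaphenazole as complete inhibition.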
# CP297 = test: qHTS profiling for inhibitors of Plasmodium falciparum proliferation (AID 504749); also: nearly all actives have a fitted effect of over 60% in size; settings: P. falciparum in erythrocytes, SYBR Green DNA, 72 h; series mostly up to 12.8 µM
# Procedure, shortened: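 Parasite proliferation within erythrocytes, 72 h exposure. Endpoint: SYBR Green I fluorescence after overnight lysis at room temperature. Controls: 0.29 uM artemisinin, DMSO.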
# [8] = target: Cytochrome P450 3A4 (Homo sapiens) (UniProt P08684); test: qHTS Assay for Inhibitors and Substrates of Cytochrome P450 3A4 (AID 884); also: nearly all actives have a fitted effect of over 50% in size
# Cytochrome P450 3A4 (Homo sapiens), sequence (P08684 whole entry, looked up): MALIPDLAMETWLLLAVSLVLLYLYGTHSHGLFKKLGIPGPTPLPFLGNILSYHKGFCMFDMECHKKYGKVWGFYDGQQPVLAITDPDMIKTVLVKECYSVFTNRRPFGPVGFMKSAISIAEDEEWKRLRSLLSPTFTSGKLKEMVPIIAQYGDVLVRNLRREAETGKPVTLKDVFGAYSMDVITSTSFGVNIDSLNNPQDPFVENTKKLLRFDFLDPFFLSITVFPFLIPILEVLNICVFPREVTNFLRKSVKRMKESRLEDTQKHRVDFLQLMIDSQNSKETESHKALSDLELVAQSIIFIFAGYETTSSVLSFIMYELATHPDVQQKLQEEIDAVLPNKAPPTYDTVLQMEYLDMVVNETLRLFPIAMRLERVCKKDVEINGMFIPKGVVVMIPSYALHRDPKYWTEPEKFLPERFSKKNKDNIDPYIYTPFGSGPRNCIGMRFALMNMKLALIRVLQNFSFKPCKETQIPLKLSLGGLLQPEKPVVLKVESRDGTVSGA
# Procedure, shortened: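 20 nM human CYP3A4 with 25 uM Luciferin-PPXE (at KM) in 200 mM KPO4, preincubated 10 min with compound; NADPH regeneration started a 60 min RT reaction. Luciferin detected by luminescence, normalized to 57 uM ketoconazole as full inhibition.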
# [9] = target: Cytochrome P450 2D6 (Homo sapiens) (UniProt P10635); test: qHTS Assay for Inhibitors and Substrates of Cytochrome P450 2D6 (AID 891); also: nearly all actives have a fitted effect of over 60% in size; also: potency is read from the fitted curve at half-maximal effect
# Cytochrome P450 2D6 (Homo sapiens), sequence (P10635 whole entry, looked up): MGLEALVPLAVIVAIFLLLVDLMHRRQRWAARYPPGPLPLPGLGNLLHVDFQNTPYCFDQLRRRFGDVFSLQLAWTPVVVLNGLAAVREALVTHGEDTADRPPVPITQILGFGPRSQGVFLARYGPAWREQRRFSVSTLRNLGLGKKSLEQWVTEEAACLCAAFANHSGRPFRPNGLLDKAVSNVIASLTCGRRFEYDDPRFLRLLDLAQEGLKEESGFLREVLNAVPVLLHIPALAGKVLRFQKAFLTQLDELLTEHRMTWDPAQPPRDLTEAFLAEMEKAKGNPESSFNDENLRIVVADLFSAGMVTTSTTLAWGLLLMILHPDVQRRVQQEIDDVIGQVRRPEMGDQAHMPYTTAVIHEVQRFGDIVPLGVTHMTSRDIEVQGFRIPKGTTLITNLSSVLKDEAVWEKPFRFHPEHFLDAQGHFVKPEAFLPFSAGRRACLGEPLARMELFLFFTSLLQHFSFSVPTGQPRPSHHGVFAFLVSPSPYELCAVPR
# Procedure, shortened: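 Human CYP2D6 (5 nM) with 30 uM Luciferin-ME EGE (at Km) in 100 mM KPO4, compound preincubated 10 min, then NADPH regeneration system for 60 min at room temperature. Luciferin read by luminescence; normalized to 1.43 uM quinidine.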
# [10] = target: Cytochrome P450 2C19 (Homo sapiens) (UniProt P33261); test: qHTS Assay for Inhibitors and Substrates of Cytochrome P450 2C19 (AID 899); also: nearly all actives have a fitted effect of over 60% in size
# Cytochrome P450 2C19 (Homo sapiens), sequence (P33261 whole entry, looked up): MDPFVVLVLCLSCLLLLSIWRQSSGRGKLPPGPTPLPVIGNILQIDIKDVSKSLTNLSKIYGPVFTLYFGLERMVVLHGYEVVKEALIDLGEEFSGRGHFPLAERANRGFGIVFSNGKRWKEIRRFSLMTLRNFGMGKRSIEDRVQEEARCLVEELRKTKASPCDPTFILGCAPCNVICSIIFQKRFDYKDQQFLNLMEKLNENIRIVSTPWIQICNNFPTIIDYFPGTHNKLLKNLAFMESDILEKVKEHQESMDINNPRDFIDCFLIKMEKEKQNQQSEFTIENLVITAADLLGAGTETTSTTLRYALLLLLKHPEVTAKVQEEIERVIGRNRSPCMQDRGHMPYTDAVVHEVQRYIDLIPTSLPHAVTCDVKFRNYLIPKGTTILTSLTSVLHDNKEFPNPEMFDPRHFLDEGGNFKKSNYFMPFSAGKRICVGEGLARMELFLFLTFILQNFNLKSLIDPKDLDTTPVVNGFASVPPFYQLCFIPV
# Procedure, shortened: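 NADPH-dependent conversion of Luciferin-H EGE (10uM, at KM) by 5nM enzyme in 50mM KPO4, 60 min at 37C following 10 min compound preincubation. Stopped with luciferin detection buffer; luminescence read after 20 min.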
# [11] = Confirmation and Secondary Assay for Modulators of Hemoglobin Beta Chain Splicing at IVS2 654 locus (AID 910);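 also: per-well total GFP intensity by laser scanning cytometry after 2-day treatment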
# Procedure, shortened: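 HeLa cells stably carrying EGFP interrupted by mutant beta-globin IVS2-654 intron (CMV-driven) were treated with compound for 2 days at 37C; corrected splicing was scored as total peak GFP intensity per well (488 nm excitation, 500-520 nm emission).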
# [12] = Confirmation and Secondary Assay for Modulators of Hemoglobin Beta Chain Splicing at IVS2 705 locus (AID 930);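 also: HeLa cells stably expressing the EGFP-705 splicing reporter; GFP fluorescence per well restored by corrected splicing of the IVS2-705 intron in EGFP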
# Procedure, shortened: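 Stable HeLa line with EGFP disrupted by mutant beta-globin intron 2 (705). Overnight attachment, then 2 days of compound at 37C, 5% CO2. Signal: peak GFP intensity summed over objects 5-250 µm.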
# [13] = target: Pyruvate kinase PKM (Homo sapiens) (UniProt P14618); test: qHTS Assay for Inhibitors of Human Muscle Pyruvate Kinase (AID 958)
# Pyruvate kinase PKM (Homo sapiens), sequence (P14618 whole entry, looked up): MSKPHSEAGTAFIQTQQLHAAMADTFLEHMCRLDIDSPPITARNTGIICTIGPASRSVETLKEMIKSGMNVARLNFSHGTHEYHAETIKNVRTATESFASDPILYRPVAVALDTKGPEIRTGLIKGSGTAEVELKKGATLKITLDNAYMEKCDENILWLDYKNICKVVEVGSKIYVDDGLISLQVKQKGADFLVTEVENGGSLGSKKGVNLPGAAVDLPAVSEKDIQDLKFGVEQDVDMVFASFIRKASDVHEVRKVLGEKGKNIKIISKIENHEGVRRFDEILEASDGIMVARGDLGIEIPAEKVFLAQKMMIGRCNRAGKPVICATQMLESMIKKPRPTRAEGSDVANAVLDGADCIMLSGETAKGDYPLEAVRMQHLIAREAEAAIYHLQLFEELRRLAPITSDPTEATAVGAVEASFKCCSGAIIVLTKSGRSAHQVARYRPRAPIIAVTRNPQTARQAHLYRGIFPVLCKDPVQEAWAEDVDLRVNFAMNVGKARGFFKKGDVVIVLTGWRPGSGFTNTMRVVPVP
# Procedure, shortened: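 Screening used highly purified human pyruvate kinase M2 under submaximal activity, with PEP at its Km and ADP below Km. After an hour at room temperature, ATP was read by luciferase luminescence.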
# [14] = target: Pyruvate kinase (Leishmania mexicana) (UniProt Q27686); test: qHTS Validation Assay for Activators of Leishmania Mexicana Pyruvate Kinase (AID 959); settings: purified L. mexicana pyruvate kinase, enzyme activity
# Pyruvate kinase (Leishmania mexicana), sequence (Q27686 2-499 E452W): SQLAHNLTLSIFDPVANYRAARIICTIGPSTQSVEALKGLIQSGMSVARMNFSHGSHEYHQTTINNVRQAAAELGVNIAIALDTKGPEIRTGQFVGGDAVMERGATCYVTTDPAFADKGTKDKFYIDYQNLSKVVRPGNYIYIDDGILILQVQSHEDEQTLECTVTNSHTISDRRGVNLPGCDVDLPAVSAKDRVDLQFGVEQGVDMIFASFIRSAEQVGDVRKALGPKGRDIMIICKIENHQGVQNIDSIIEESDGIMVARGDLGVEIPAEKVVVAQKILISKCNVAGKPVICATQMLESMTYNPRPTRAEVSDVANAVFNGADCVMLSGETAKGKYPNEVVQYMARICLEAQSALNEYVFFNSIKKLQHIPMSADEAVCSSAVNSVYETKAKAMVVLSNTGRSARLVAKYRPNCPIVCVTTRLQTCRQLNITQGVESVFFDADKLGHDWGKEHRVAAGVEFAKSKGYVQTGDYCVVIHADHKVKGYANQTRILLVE
# Procedure, shortened: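 Mutant LmPYK (E451W), 0.2 nM, plus 0.5 mM PEP and 0.1 mM ADP in 50 mM imidazole pH 7.2 containing 0.01% Tween 20 and 0.05% BSA. Incubated 1 h at room temperature; luminescence via PKLight, normalized to DMSO.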
smiles,measurement,setting,value
CCCN(CCC)C(=O)[C@@H](CCC(=O)O)NC(=O)c1ccccc1,Potency,[1],inactive
C[C@@H]1c2cccc(O)c2C(O)=C2C(=O)[C@@]3(O)C(O)=C(C(N)=O)C(=O)[C@@H](N(C)C)[C@@H]3[C@@H](O)[C@@H]21,Potency,[2],inactive
same,Potency,[3],inactive
same,outcome,[4],inactive
CC(C)(Oc1ccc([C@@H]2CC2(Cl)Cl)cc1)C(=O)O,Potency,[5],inactive
same,activation,[6],-18.9%
CN(C)[C@@H]1C(=O)C(C(N)=O)=C(O)[C@]2(O)C(=O)C3=C(O)c4c(O)ccc(Cl)c4[C@H](O)[C@H]3C[C@@H]12,Potency,[1],inactive
same,Potency,[7],inactive
same,Potency,[5],inactive
same,Potency,[2],inactive
same,Potency,[3],inactive
same,outcome,[4],inactive
same,Potency,CP297,inactive
O=C(c1ccccc1)c1ccc2n1CC[C@H]2C(=O)O,Potency,[3],inactive
same,outcome,[4],inactive
O=c1c(-c2cccs2)nc2cnc(Oc3cccc(Cl)c3)nc2n1C1CC1,Potency,[6],3.16 µM (active)
CC(=O)[C@@H]1CC[C@@H]2[C@@H]3CCC4=CC(=O)CC[C@@]4(C)[C@H]3CC[C@]21C,Potency,[8],inactive
same,Potency,[9],inactive
CN1CCN(c2ncc3nc(-c4ccccc4)c(=O)n(CCC#N)c3n2)CC1,Potency,[6],3.16 µM (active)
CO[C@]1(NC(=O)CSCC#N)C(=O)N2C(C(=O)O)=C(CSc3nnnn3C)CS[C@H]21,Potency,[1],inactive
C[C@@]12CCC(=O)C=C1CC[C@@H]1[C@@H]2[C@H](O)C[C@]2(C)[C@@H]1CC[C@]2(O)C(=O)CO,Potency,[7],inactive
same,Potency,[9],inactive
same,Potency,[10],inactive
c1ccc([C@@H]2CN3CCSC3=N2)cc1,Potency,[3],inactive
N[C@@H](CO)C(=O)NNCc1ccc(O)c(O)c1O,Potency,[5],inactive
same,Potency,[2],inactive
same,Potency,[3],inactive
same,outcome,[4],inactive
same,Potency,CP297,inactive
CCCCCN(CCCCC)C(=O)[C@H](CCC(=O)O)NC(=O)c1ccc(Cl)c(Cl)c1,Potency,[1],inactive
same,Potency,[7],3.98 µM (active)
same,Potency,[5],inactive
same,Potency,[2],inactive
same,Potency,[3],inactive
C[C@@](N)(Cc1ccc(O)c(O)c1)C(=O)O,Potency,[9],inactive
same,Potency,[10],inactive
same,Potency,[11],inactive
same,outcome,[12],inactive
C[C@@H](CCc1ccccc1)NC[C@H](O)c1ccc(O)c(C(N)=O)c1,Potency,[9],3.98 µM (active) and 2 µM (active)
same,Potency,[3],inactive
same,outcome,[4],inactive
same,Potency,CP297,inactive
CO/N=C(\C(=O)N[C@@H]1C(=O)N2C(C(=O)O)=C(COC(C)=O)CS[C@@H]12)c1csc(N)n1,Potency,[1],inactive
same,Potency,[5],inactive
same,Potency,[3],inactive
same,outcome,[13],inactive
same,Potency,[14],25.1 µM (active)
same,outcome,[4],inactive
same,Potency,CP297,inactive
